Assay outcomes deposited in PubChem by National Center for Advancing Translational Sciences (NCATS).
TDP1 cell CPT = qHTS for Inhibitors of human tyrosyl-DNA phosphodiesterase 1 (TDP1): qHTS in cells in presence of CPT. chicken DT40 Tdp1-/-;hTDP1 cells + 20 nM CPT, ATP luminescence, 48 h. Potency, µM (titrated, usually from 46.2 µM), for inactives: top-dose activity change, negative = growth inhibition, actives largely listed as inhibitors. 420,000 compounds, 12% hits; further: potency means the concentration at half of the fitted maximal effect; nearly all actives have a fitted effect of over 55% in size
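Chicken DT40 Tdp1-/- cells stably complemented with human TDP1 were seeded at 400 cells/well in medium containing 20 nM camptothecin, exposed to pin-transferred compounds, and grown at 37 °C for at least 48 hr. Viability was read as ATP luminescence.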
RORgamma inh = qHTS for inhibitors of ROR gamma transcriptional activity. 310,000 compounds, 5.4% hits. AID 2551, 2010. Drosophila S2 Gal4-RORgamma UAS-luciferase reporter, 20 h. Nuclear receptor ROR-gamma (Mus musculus), P51450. Potency, µM (titrated, usually from 53.6 µM), without a hit: at the top dose activity change, negative = inhibition, usual class: inhibitors; further: potency means the concentration at half of the fitted maximal effect; nearly all actives have a fitted effect of over 60% in size
Target sequence (P51450 whole entry, looked up, the tested form may be a part): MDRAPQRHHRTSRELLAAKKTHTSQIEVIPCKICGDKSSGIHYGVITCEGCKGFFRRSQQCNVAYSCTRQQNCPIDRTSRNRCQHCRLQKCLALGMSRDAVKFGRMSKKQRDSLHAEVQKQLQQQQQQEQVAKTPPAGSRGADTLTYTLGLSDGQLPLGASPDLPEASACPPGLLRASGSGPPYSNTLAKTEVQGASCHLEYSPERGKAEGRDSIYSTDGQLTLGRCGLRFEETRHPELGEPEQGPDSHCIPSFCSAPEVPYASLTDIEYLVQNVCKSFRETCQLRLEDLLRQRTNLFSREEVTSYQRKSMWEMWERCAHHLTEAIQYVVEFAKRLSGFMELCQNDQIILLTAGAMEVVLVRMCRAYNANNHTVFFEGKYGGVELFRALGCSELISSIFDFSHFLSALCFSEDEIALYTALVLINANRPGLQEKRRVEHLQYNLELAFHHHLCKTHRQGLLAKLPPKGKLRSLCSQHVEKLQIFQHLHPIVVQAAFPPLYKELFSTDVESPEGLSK
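Schneider cells (Drosophila), stable Gal4 DBD–ROR gamma + UAS-luc; 1 hr cmpd preincubation; Cu2+ induction 700 uM final; 20 hr ambient; luminescence.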
ELG1 DNA repair = qHTS screen for small molecules that inhibit ELG1-dependent DNA repair in human embryonic kidney (HEK293T) cells expressing luciferase-tagged ELG1 | HEK293T ELG1-luciferase reporter, luminescence, 16 h; DNA damage induced by 5-fluorouridine | 330,000 compounds, 2.3% hits | Potency, µM (doses to about 46.1 µM), for the others: at the highest dose activity change, negative = inhibition, most hits filed as inhibitors; further: potency means the concentration at half of the fitted maximal effect; nearly all actives have a fitted effect of over 55% in size
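HEK293T cells expressing luciferase-tagged ELG1 (2,000/well) received 5-Fluorouridine plus compound or DMSO for 16 hr at 37 °C. Luciferase was read by ONE-Glo luminescence after 30 min at room temperature.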
Gal4-VP16 FLuc = VP16 counterscreen qHTS for inhibitors of ROR gamma transcriptional activity; AID 2546, 2010; Potency, µM (titrated, usually from 53.6 µM), without a hit: at the highest dose activity, negative = inhibition, usual class: inhibitors; Drosophila S2 Gal4-VP16 UAS-luciferase, luminescence, 20 h; 310,000 compounds, 3.5% hits;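 further: Gal4-VP16 expression switched on by copper sulfate through the metallothionein promoter; potency means the concentration at half of the fitted maximal effect; nearly all actives have a fitted effect of over 50% in size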
IL-1B inflam inh = qHTS for Inhibitors of Inflammasome Signaling: IL-1-beta AlphaLISA Primary Screen. THP-1 LPS/ATP IL-1B secretion, AlphaLISA, 16 h; stronger effect = lower value. activity change, % at 57.5 µM. 360,000 compounds, 4.7% hits; in the data active means activity change below about -50%; inconclusive means mostly about -30% to -49%
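THP-1 cells pretreated 1 hr with compounds (up to 57.5 uM final), then stimulated with LPS (250 ng/mL final) plus ATP (1.25 mM final); secreted IL-1B measured by AlphaLISA after 16 hr, decreased signal indicating inhibition.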
DT40 TDP1 no CPT = qHTS for Inhibitors of human tyrosyl-DNA phosphodiesterase 1 (TDP1): qHTS in cells in absence of CPT. DT40 Tdp1-/- hTDP1 cells, no CPT, ATP luminescence, 48 h. Potency, µM (top dose mostly 46.2 µM), inactives show top-dose activity change, negative = growth inhibition, actives largely listed as inhibitors. 420,000 compounds, 15% hits. AID 686978, 2013; further: potency means the concentration at half of the fitted maximal effect; nearly all actives have a fitted effect of over 55% in size
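Camptothecin absent (DMSO only). Human TDP1-complemented DT40 knockout cells, 400 cells/well, 37 °C for minimum 48 hr; ATP measured via CellTiter-Glo, 30 min dark incubation, luminescence.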
* = called active by the depositor; ? = inconclusive; . = no result shown; [ ] = dose if it differs, or a comment. In the library only some 21% were active in any assay of this set; here they are far more common. Unless noted, the call rests on the fitted dose curve; in most records, active means well fitted curve in the direction sought with a large enough effect; inconclusive means small, poorly fitted or top-dose-only effect, or another doubt; inactive means no such curve, though single readings can be large; an effect the other way counts as inactive or inconclusive. On the % scale 0 is the no-effect control and ±100 the full control effect.

SMILES	TDP1 cell CPT	RORgamma inh	ELG1 DNA repair	Gal4-VP16 FLuc	IL-1B inflam inh	DT40 TDP1 no CPT
Cc1ccc(NC(=O)CSc2nc(-c3ccco3)cc(C(F)(F)F)n2)cc1C	2.31µM*	?	?	-8.6%	23.9	3.66µM*
COC(=O)C1=C(C)N(C)C(=S)NC1c1ccc(Cl)cc1 (stereo not given)	-2.4%	7.94µM*	-1.0%	11.2µM*	0.0	-8.1%
CN(C)CCCC1Sc2ccccc2Sc2ccccc21 (stereo not given)	?	.	.	.	-66.1*	?
Cc1ccc(C(=O)Nc2cccc(-c3nc(CNC(=O)c4cccc(N(C)C)c4)c(C)o3)c2)s1	3.7%[9.04 µM]	.	.	.	.	16.4µM*
COn1c(=S)[nH]c2ccccc2c1=O	-4.8%	?	1.0%	2.0%	-19.4	-1.9%
CC(=O)c1cccc(NC(=O)C2Cc3c(-c4ccccc4)ccnc3O2)c1 (stereo not given)	20.6µM*	.	.	.	-18.2	13µM*
CCc1ccc(NC(=O)NCC2CCN(Cc3cccc(Cl)c3)CC2)cc1	?	-29.4%	-0.3%	3.9%	-17.3	13µM*
CCOc1ccccc1CNC(=O)C1CCN(S(=O)(=O)N2CCC(C)CC2)CC1	?	.	.	.	-19.0	?
O=C(NCc1ccc(C(F)(F)F)cc1)c1cccc2c(-c3ccc(F)c(F)c3)coc12	?	.	.	.	-1.7	?
CN1c2ccccc2C(C)(C)C12CC(c1ccc(Cl)c(S(=O)(=O)N3CCCC3)c1)=NO2 (stereo not given)	.	?	-5.8%	?	.	.
COc1ccc(OC)c(NS(=O)(=O)c2ccc3[nH]c(=O)[nH]c3c2)c1	-21.9%	.	.	.	26.9	?
Cc1cccc(-c2noc(CN(C(=O)c3ccc(Br)o3)C(C)C)n2)c1	?	-21.7%	?	1.6%	-5.3	-8.7%
COc1cc(OC)cc(C(=O)Nc2cc(-c3nc4cccnc4s3)ccc2C)c1	?	.	.	.	.	10.3µM*
CCOC(=O)C1=C(C)Nc2ncnn2C1c1cccs1 (stereo not given)	-23.1%	-25.0%	-2.0%	7.2%	48.2	-9.6%
O=[N+]([O-])c1cccc(-c2cnc3ccccc3n2)c1	4.3%	7.0%	?	-10.7%	28.2	-13.8%
CCCN1CNC(=S)N(c2ccccc2C)C1	-7.9%	11.2µM*	21.5%	?	-10.7	?
COC(=O)c1sccc1S(=O)(=O)N1CCN(c2ccccc2)CC1	-27.2%	.	.	.	.	-27.5%
Cc1ccc(F)cc1C(=O)N1CCOCC1c1cc(C(=O)NCc2ccccc2)no1 (stereo not given)	1.2%	.	.	.	-3.3	-22.5%
Cc1ccc(OCC(=O)Nc2ccc3nc(SCC(=O)N(C)c4ccccc4)sc3c2)cc1	?	.	.	.	.	14.6µM*
COC(=O)c1sccc1S(=O)(=O)N1CCN(c2ccc(C)cc2C)CC1	?	.	.	.	.	23.1µM*
O=C(O)c1cccc(N(CCO)CCO)c1	-6.5%	-5.2%	6.3%	2.9%	5.1	12.0%
Cc1ccc(S(=O)(=O)NC2CCSC2=O)cc1C (stereo not given)	2.9%	.	28.5%	.	7.4	0.1%
COCc1cc(C)n(CC(=O)Nc2ccc(N3CCOCC3)cc2)c(=O)c1C#N	-11.2%	.	12.8%	.	12.9	-18.2%
CC1CC(NC(=O)Cc2ccc(Br)cc2)CC(C)(C)C1 (stereo not given)	16.4µM*	?	-3.9%	-5.0%	-10.6	?
CN1c2ccccc2C(C)(C)C12CC(CCl)=NO2 (stereo not given)	16.4µM*	-26.1%	-11.6%	9.4%	-12.3	20.6µM*
SMILES	TDP1 cell CPT	RORgamma inh	ELG1 DNA repair	Gal4-VP16 FLuc	IL-1B inflam inh	DT40 TDP1 no CPT
Nc1nnc(SCC(=O)OCC(=O)c2ccccc2)s1	4.1%	1.0%	1.7%	3.3%	22.1	-1.0%
Cc1ccc(SCc2c(-c3ccccc3)nn(C)c2Cl)cc1	?	13.1%	-12.8%	3.3%	7.4	16.4µM*
CCOC(=O)c1ccc(NC(=O)CSc2nccn2Cc2ccc(OC)cc2)cc1	14.6µM*	.	.	.	.	?
CC1CCCCN1C(=O)c1ccc(OC2CCN(S(=O)(=O)N(C)C)CC2)cc1 (stereo not given)	?	?	9.2µM*	-2.5%	-8.9	10.3µM*
CN(C)c1ccc(CN(C(=O)c2ccc(Cl)c([N+](=O)[O-])c2)C2CCS(=O)(=O)C2)cc1 (stereo not given)	?	37.7%	?	-1.2%	-75.1*	?
Cc1sc2nc(CN3CCCC3)nc(N3CCN(S(=O)(=O)c4cccs4)CC3)c2c1C	?	0.3%	-4.6%	-6.8%	?	18.4µM*
Cc1ccc(CSc2ncn(-c3ccccc3)n2)cc1	-13.6%	-7.3%	?	-15.8%	11.2	-19.6%
COc1ccc(S(=O)(=O)N2CCN(C(=O)c3ccc(=O)[nH]n3)CC2)cc1OC	0.9%	.	-6.7%	.	14.6	4.3%
Cc1cccc(OCc2nc3ccccc3c(=O)n2N)c1	?	26.8%	?	18.0%	-22.7	29.1µM*
O=C(CCC1CCCN(C(=O)c2ccc3c(c2)OCCO3)C1)NCc1ccccc1F (stereo not given)	-27.3%	42.1%	?	?	40.4	-1.3%
CCN(Cc1nc(-c2cccc(C)c2)no1)C(=O)c1ccc2c(c1)OCO2	-5.5%	?	-20.1%	4.5%	-69.2*	-5.7%
O=[N+]([O-])c1cccc(-c2nc3ccccc3s/c2=N/O)c1	-14.0%	12.7%	-0.6%	-12.8%	-81.1*	?
CCOC(=O)CNC(=O)O[C@@H]1Cc2cc(OC)ccc2O[C@H]1c1cccc(OC)c1	.	3.0%	.	8.8%	.	.
CC(C)(C(N)=O)N1CCN(c2ncc(C(F)(F)F)cc2Cl)CC1	14.6µM*	40.5%	-16.2%	-16.6%	-20.4	14.6µM*
COC(=O)c1cnc(Oc2c(Cl)cc(N)cc2Cl)cc1C(F)(F)F	?	-24.8%	-6.6%	5.2%	.	14.6µM*
COc1ccc(C(=O)CN2C(=O)c3ccccc3C2=O)c(OC)c1	-9.9%	12.4%	?	-8.2%	-14.6	14.0%
Cc1ccc(S(=O)(=O)NNC(=O)NC23CC4CC(CC(C4)C2)C3)cc1	-1.5%	-6.8%	-2.1%	2.4%	8.5	?
CCN(CC)S(=O)(=O)c1cccc(NC(=O)CN2C(=O)NC3(CCC(C)CC3)C2=O)c1 (stereo not given)	?	.	?	.	11.4	?
